KB-V1 cytotox – kills drug-selected multidrug resistant KB-V1 cells; KB-V1 MDR cells viability, CellTiter-Glo, 72 h; Potency, µM (doses to about 46.1 µM), actives largely listed as cytotoxic; actives 3.4% (n = 400,000); further: nearly all actives have a fitted effect of over 60% in size
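Following 72 h at 37 degrees C with compound, KB-V1 cell viability was read by CellTiter-Glo luminescence, medium being phenol-red-free DMEM plus 10% FBS; concentration-response parameters came from normalized, curve-fitted qHTS data.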
HT1080 IDH1KD tx – kills HT-1080 cells with IDH1 knockdown; HT-1080 IDH1 knockdown viability, ATP luminescence, 48 h; Potency, µM (top dose mostly 46.1 µM), actives largely listed as cytotoxic; actives 2% (n = 360,000); AID 686971
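CellTiter-Glo luminescence after 48 h compound exposure at 37 degrees C of IDH1-knockdown HT-1080 cells in 5% FBS RPMI. %Activity scaled between DMSO wells and cell-free media wells, with curves fitted and assigned curve classes.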
TDP1 cell noCPT – qHTS for Inhibitors of human tyrosyl-DNA phosphodiesterase 1 (TDP1): qHTS in cells in absence of CPT; DT40 Tdp1-/- hTDP1 cells, no CPT, ATP luminescence, 48 h; Potency, µM (doses to about 46.2 µM), actives largely listed as inhibitors; actives 15% (n = 420,000); further: nearly all actives have a fitted effect of over 55% in size
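Cells were dispensed at 400 per well, compounds added by pin tool, plates incubated ≥48 hr at 37 °C, then CellTiter-Glo added for 30 min at room temperature before luminescence reading. Line: DT40 Tdp1-/- complemented with hTDP1; camptothecin omitted.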
KB-3-1 cytotox – kills parental KB-3-1 adenocarcinoma cells; KB-3-1 viability, CellTiter-Glo ATP luminescence, 72 h; Potency, µM (series often up to 46.1 µM), actives largely listed as cytotoxic; actives 1.4% (n = 400,000); further: nearly all actives have a fitted effect of over 60% in size
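KB-3-1 cells, DMEM (no phenol red) + 10% FBS; compound by pin transfer, 72 h, 37 °C. Readout: CellTiter-Glo luminescence after 10 min. Data normalized, curve-fitted.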
HT1080NT lethal – kills 2HG-producing HT-1080-NT fibrosarcoma cells. HT-1080-NT fibrosarcoma viability, CellTiter-Glo ATP luminescence, 48 h. Potency, µM (doses to about 46.1 µM), hits mostly cytotoxic. actives 1.6% (n = 360,000). AID 686970;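 further: NT is the 2HG producing partner of a matched IDH1 knockdown line; nearly all actives have a fitted effect of over 55% in size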
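Toxicity toward the 2HG-producing NT line was scored as %Activity, normalised to DMSO and no-cell wells, from CellTiter-Glo luminescence after 48 hours' treatment.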
DT40 TDP1 CPT – growth inhibition of DT40 Tdp1-/-;hTDP1 cells with camptothecin (screen for TDP1 inhibitors); chicken DT40 Tdp1-/-;hTDP1 cells + 20 nM CPT, ATP luminescence, 48 h; Potency, µM (highest dose often 46.2 µM), usual class: inhibitors; actives 12% (n = 420,000); AID 686979; further: nearly all actives have a fitted effect of over 55% in size
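Chicken DT40 Tdp1-/- cells stably complemented with human TDP1 were seeded at 400 cells/well in medium containing 20 nM camptothecin, exposed to pin-transferred compounds, and grown at 37 °C for at least 48 hr. Viability was read as ATP luminescence.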
Large screens that a line does not name were inactive. Hits are enriched below; roughly 19% of the tested compounds scored in any of these assays. The call rests on the fitted dose curve; in most records, active means well fitted curve in the direction sought with a large enough effect; inconclusive means small, poorly fitted or top-dose-only effect, or another doubt; inactive means no such curve, though single readings can be large; an effect the other way counts as inactive or inconclusive.

CCc1ccc(N(CC)C(=O)c2cc3c(=O)oc4ccc(C)cc4c3s2)cc1	KB-V1 cytotox inconclusive, TDP1 cell noCPT inconclusive (no result: HT1080 IDH1KD tx, HT1080NT lethal)
Cc1c(C)n(-c2ccccc2)c2ncnc(NCCN(C)C)c12	none
Cc1ccccc1OCc1nc2ccc(S(=O)(=O)N3CCOCC3)cc2[nH]1	KB-V1 cytotox 21µM, DT40 TDP1 CPT inconclusive
COc1ccc2c(c1)c1c(c(=O)n(-c3ccccc3C)c(=O)n1C)n2C	none (no result: HT1080 IDH1KD tx, HT1080NT lethal)
Cc1c(Cl)cccc1Nc1nc(NCCO)c2ccccc2n1	HT1080 IDH1KD tx inconclusive, TDP1 cell noCPT inconclusive, KB-3-1 cytotox inconclusive, HT1080NT lethal inconclusive, DT40 TDP1 CPT inconclusive
CC(=O)c1ccc(N2CCN(C(=O)c3ccc4[nH]c(C)c(C)c4c3)CC2)cc1	TDP1 cell noCPT 16µM, KB-3-1 cytotox inconclusive, HT1080NT lethal inconclusive, DT40 TDP1 CPT 21µM
O=C(Nc1ccc(-c2nc3ccccc3s2)cc1)c1cc(-n2cnnc2)ccc1Cl	HT1080 IDH1KD tx 11µM, TDP1 cell noCPT 13µM, KB-3-1 cytotox inconclusive, HT1080NT lethal 10µM, DT40 TDP1 CPT 23µM
Cc1[nH]c2ccccc2c1C(=O)COC(=O)c1ccccc1SCC(=O)N1CCCC1	TDP1 cell noCPT 11µM, DT40 TDP1 CPT inconclusive (no result: HT1080 IDH1KD tx, HT1080NT lethal)
CC1CCC(NC(=O)C2CCC(CNS(=O)(=O)c3cccc4cccnc34)CC2)CC1 (stereo unspecified)	DT40 TDP1 CPT inconclusive
COc1ccc(-c2nc3ccccc3n3c(-c4ccccc4)c4c(=O)n(C)c(=O)n(C)c4c23)cc1	none (no result: HT1080 IDH1KD tx, HT1080NT lethal)
COc1cc(C(=O)ON=C2C=C(C)C(=O)C(C)=C2)cc(OC)c1OC	TDP1 cell noCPT 16.4µM, DT40 TDP1 CPT 14.6µM
CC(C)(C)c1ccc(S(=O)(=O)NCC(=O)N2CCN(Cc3ccccc3)CC2)cc1	TDP1 cell noCPT inconclusive, DT40 TDP1 CPT inconclusive (no result: KB-V1 cytotox, KB-3-1 cytotox)
C/C(=N\NC(=O)c1ccc(NS(=O)(=O)c2cccs2)cc1)c1ccc(C(C)(C)C)cc1	HT1080 IDH1KD tx inconclusive, TDP1 cell noCPT 9.2µM, HT1080NT lethal inconclusive, DT40 TDP1 CPT 7.31µM
CCNc1nc(CN2CCCCC2)nc2scc(-c3ccccc3)c12	KB-V1 cytotox inconclusive, HT1080 IDH1KD tx inconclusive, TDP1 cell noCPT 16.4µM, KB-3-1 cytotox inconclusive, DT40 TDP1 CPT 11.6µM
Cc1ccc(NS(=O)(=O)c2ccc3c(c2)n(C)c(=O)n3C)cc1C	TDP1 cell noCPT 21µM, DT40 TDP1 CPT 16µM
CC(CCc1ccccc1)NCC#N (stereo unspecified)	none
Cc1cccc(/C=C/c2ccccc2)n1	none (no result: KB-V1 cytotox, HT1080 IDH1KD tx, KB-3-1 cytotox, HT1080NT lethal)
O=Cc1ccccc1C=O	TDP1 cell noCPT inconclusive, DT40 TDP1 CPT 9.44µM (no result: KB-V1 cytotox, HT1080 IDH1KD tx, KB-3-1 cytotox, HT1080NT lethal)
O=C(c1ccc2c(c1)N(Cc1ccc(F)cc1)C(=O)c1ccccc1S2=O)N1CCOCC1 (stereo unspecified)	none (no result: HT1080 IDH1KD tx, HT1080NT lethal)
CCOC(=O)Cn1nnnc1C(C(C)C)N(Cc1cc2c(C)cc(C)cc2[nH]c1=O)C1CCCC1 (stereo unspecified)	HT1080 IDH1KD tx inconclusive, TDP1 cell noCPT 20.6µM, HT1080NT lethal inconclusive, DT40 TDP1 CPT 23.1µM
COc1ccc(N2C(=O)c3ccccc3NC2c2ccc(OC)c(COc3ccccc3F)c2)cc1 (stereo unspecified)	TDP1 cell noCPT inconclusive (no result: HT1080 IDH1KD tx, HT1080NT lethal)
C(=N\Nc1nc2ccccc2[nH]1)/c1cccc2nccnc12	KB-V1 cytotox inconclusive, HT1080 IDH1KD tx inconclusive, TDP1 cell noCPT 4.1µM, KB-3-1 cytotox inconclusive, HT1080NT lethal inconclusive, DT40 TDP1 CPT 2.9µM
COc1ccc(/C=C2/CCCC(C(=O)C(F)(F)F)=C2O)cc1OC	TDP1 cell noCPT 18µM, DT40 TDP1 CPT 23µM
C=CCOC(=O)C1=C(C)NC(=S)NC1/C=C/c1ccccc1 (stereo unspecified)	HT1080 IDH1KD tx inconclusive, TDP1 cell noCPT inconclusive, HT1080NT lethal 13µM, DT40 TDP1 CPT inconclusive
CC(=O)N1CCN(Cc2cc(=O)oc3ccccc23)CC1	none
COc1ccc(CNC(C)CCc2ccccc2)cc1 (stereo unspecified)	TDP1 cell noCPT inconclusive, DT40 TDP1 CPT inconclusive

Compound activity: PubChem BioAssay, National Center for Advancing Translational Sciences (NCATS)
